Test [1] has as its system PRMT1 (protein arginine N-methyltransferase 1). The experiment in a line: small molecules binding arginine methyltransferase PRMT1 – biochemical, small-molecule microarray, 635 nm fluorescence, primary screen (AID 1088).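 Also: binding of Prmt1 protein to compounds spotted on small-molecule microarray slides.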 As to conditions: higher = more signal.
The nature of test [2]: growth effects on S. cerevisiae YJM789 – YJM789 clinical isolate, OD600, 24 h, basal, primary screen (AID 1089).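 Also: growth of clinical yeast isolate S. cerevisiae YJM 789 seeded 1000 cells per well; test concentration not given here.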 As to conditions: higher = more signal, called active from +8 up or from −8 down.
A short description of test [3]: S. pombe growth modifiers, basal conditions – strain 972, OD600, 24 h, no modulator, primary screen (AID 1090).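 Also: basal condition with compound alone and no growth modifier present; test concentration not given here.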 Conditions: S. pombe 972 growth, higher = more signal, called active from +8 up or from −8 down.
The nature of test [4]: budding yeast growth modifiers under rapamycin – strain BY4716, OD600, 96 h, primary screen (AID 1091). Also: test concentration not given here. Conditions: S. cerevisiae BY4716 + rapamycin, higher = more signal, called active from +8 up or from −8 down.
Test [5] addresses Torsin-1A-interacting protein 2 (Homo sapiens) (UniProt Q8NFQ8). The experiment in a line: small molecules binding lysate-expressed LULL1 – cell lysate, human LULL1 lysate, 635/667 nm fluorescence, primary screen (AID 1092).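 Also: probe is lysate of COS7 cells overexpressing human LULL1; score merges per-feature 667 nm fluorescence with signal-to-noise.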 Conditions: small-molecule microarray, hLULL1 lysate binding, 635 nm fluorescence; higher = more signal.
Test [6] in a line: optical density change of DRC41 E. coli – strain DRC41, OD650, 24 h, E. coli filamentation project, primary screen (AID 1093).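 Also: MC1000 strain lacking acrAB efflux and sulA so SOS filamentation is blocked; test concentration not given here.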 As to conditions: E. coli DRC41 growth, higher = more signal, called active from +8 up or from −8 down.
Test [7] is described as follows: probe aLefty2 binding to arrayed compounds – biochemical, biotinylated probe, 635/667 nm fluorescence, primary screen (AID 1094).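 Also: score merges spot fluorescence near 667 nm with spot signal-to-noise ratio.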 As to conditions: small-molecule microarray, higher = more signal.
For test [8], the system named is Noggin (protein binding on small-molecule microarray). The experiment in a line: small molecules binding Noggin protein – biochemical, 635/667 nm fluorescence, primary screen (AID 1095).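 Also: score merges 667 nm feature fluorescence with signal to noise over triplicate slides.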 As to conditions: 635 nm fluorescence, higher = more signal.
The target of test [9] is Neurogenic locus notch homolog protein 3 (Homo sapiens) (UniProt Q9UM47). The experiment in a line: small molecules binding NOTCH3 protein – biochemical, 635/667 nm fluorescence, primary screen (AID 1096). As to conditions: small-molecule microarray, 635 nm fluorescence, higher = more signal.
Test [10] can be described thus: probe aEGFR binding to arrayed compounds – biochemical, biotinylated probe, 635/667 nm fluorescence, primary screen (AID 1097).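 Also: probe is a biotinylated anti-EGFR antibody binding compounds printed on slides; score combines fluorescence near 667 nm and signal to noise of each spot.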 As to conditions: small-molecule microarray, higher = more signal.
The test system of test [11] is Plasmodium falciparum Sir2 (PF13_0152, Sir2A). The test is described as follows: Plasmodium falciparum Sir2A binding compounds – biochemical, small-molecule microarray, 635 nm fluorescence, primary screen (AID 1098).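 Also: score merges spot fluorescence intensity with its signal-to-noise ratio.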 Conditions: fluorescence 635 nm, higher = more signal.
Test [12] can be described thus: probe aDKK1 binding to arrayed compounds – biochemical, biotinylated probe, 635/667 nm fluorescence, primary screen (AID 1099).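 Also: score merges 667nm spot fluorescence with signal to noise across triplicate slides; reference of the scale not given here.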 As to conditions: small-molecule microarray, higher = more signal.
Test [13] in a line: probe aCHRDL2 binding to arrayed compounds – biochemical, biotinylated probe, 635/667 nm fluorescence, primary screen (AID 1100). Conditions: small-molecule microarray, higher = more signal.
Test [14] can be described thus: change in splice reporter luminescence, either direction, cell-based, HEK293, spliceosome inhibition project, primary screen (AID 1101).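 Also: HEK293 cells carrying a splicing-competent luciferase reporter gene; test concentration not given here.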 As to conditions: HEK293 splicing luciferase reporter, 24 h, higher = more signal, called active from +8 up or from −8 down.
In test [15] the target is Fibroblast growth factor 10 (Homo sapiens) (UniProt O15520). The test is described as follows: compounds binding fibroblast growth factor 10 – biochemical, small-molecule microarray, 635 nm fluorescence, primary screen (AID 1102). As to conditions: FGF10 binding, fluorescence 635 nm, higher = more signal.
The test system of test [16] is glycogen synthase kinase-3 (GSK3A per assay name; protocol says GSK3B). The experiment in a line: compounds binding glycogen synthase kinase-3 – biochemical, small-molecule microarray, 635 nm fluorescence, GSK3A, primary screen (AID 1103). Also: the record names both GSK3A and GSK3B. Conditions: fluorescence 635 nm, higher = more signal.
Test [17] has as its target Epidermal growth factor receptor (Homo sapiens) (UniProt P00533). The test is described as follows: compounds binding epidermal growth factor receptor – biochemical, small-molecule microarray, 635 nm fluorescence, primary screen (AID 1104).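 Also: score merges 667 nm emission intensity with spot signal to noise over triplicate slides.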 As to conditions: EGFR binding, higher = more signal.
Test [18] has as its target Follistatin-related protein 3 (Homo sapiens) (UniProt O95633). The experiment in a line: compounds binding follistatin-related protein 3 – biochemical, small-molecule microarray, 635 nm fluorescence, primary screen (AID 1105).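 Also: score merges emission near 667 nm and signal to noise per printed spot across three slides.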 Conditions: FSTL3 binding, higher = more signal.
Test [19] addresses Dickkopf-related protein 1 (Homo sapiens) (UniProt O94907). The test is described as follows: small molecules binding DKK1 protein – biochemical, small-molecule microarray, 635 nm fluorescence scan, primary screen (AID 1106).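 Also: score merges emission near 667 nm with signal to noise over three replicate slides.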 Conditions: higher = more signal.
Test [20] has as its system Inhibin beta A chain (activin A). The experiment in a line: small molecules binding activin A – biochemical, small-molecule microarray, 635 nm fluorescence scan, primary screen (AID 1107).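 Also: mouse activin A protein probed at 4.33 µg/mL on printed slides; score merges bound-protein fluorescence near 667 nm with spot signal-to-noise.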 Conditions: INHBA, higher = more signal.

Activity calls are given as the source filed them.

Torsin-1A-interacting protein 2 (Homo sapiens), sequence (Q8NFQ8 whole entry, looked up): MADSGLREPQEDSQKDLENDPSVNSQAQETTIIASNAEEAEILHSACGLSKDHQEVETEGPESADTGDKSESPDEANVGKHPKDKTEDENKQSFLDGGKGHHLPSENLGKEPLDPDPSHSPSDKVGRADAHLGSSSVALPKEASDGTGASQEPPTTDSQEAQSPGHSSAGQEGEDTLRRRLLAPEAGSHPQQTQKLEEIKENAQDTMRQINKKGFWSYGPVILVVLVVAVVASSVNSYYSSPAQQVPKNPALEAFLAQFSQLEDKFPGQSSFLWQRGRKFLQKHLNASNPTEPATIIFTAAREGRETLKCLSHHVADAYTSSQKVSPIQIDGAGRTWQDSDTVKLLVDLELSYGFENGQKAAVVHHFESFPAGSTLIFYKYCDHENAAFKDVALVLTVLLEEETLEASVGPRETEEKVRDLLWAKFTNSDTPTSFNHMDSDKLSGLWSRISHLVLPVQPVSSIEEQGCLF
Follistatin-related protein 3 (Homo sapiens), sequence (O95633 whole entry, looked up): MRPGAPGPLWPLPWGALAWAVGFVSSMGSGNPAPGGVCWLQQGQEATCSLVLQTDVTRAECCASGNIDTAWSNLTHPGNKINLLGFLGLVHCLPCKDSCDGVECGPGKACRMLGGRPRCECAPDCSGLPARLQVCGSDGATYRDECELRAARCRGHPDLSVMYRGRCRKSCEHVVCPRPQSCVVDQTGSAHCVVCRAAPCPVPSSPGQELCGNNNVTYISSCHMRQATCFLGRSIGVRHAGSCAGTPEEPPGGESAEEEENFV
Epidermal growth factor receptor (Homo sapiens), sequence (P00533 whole entry, looked up): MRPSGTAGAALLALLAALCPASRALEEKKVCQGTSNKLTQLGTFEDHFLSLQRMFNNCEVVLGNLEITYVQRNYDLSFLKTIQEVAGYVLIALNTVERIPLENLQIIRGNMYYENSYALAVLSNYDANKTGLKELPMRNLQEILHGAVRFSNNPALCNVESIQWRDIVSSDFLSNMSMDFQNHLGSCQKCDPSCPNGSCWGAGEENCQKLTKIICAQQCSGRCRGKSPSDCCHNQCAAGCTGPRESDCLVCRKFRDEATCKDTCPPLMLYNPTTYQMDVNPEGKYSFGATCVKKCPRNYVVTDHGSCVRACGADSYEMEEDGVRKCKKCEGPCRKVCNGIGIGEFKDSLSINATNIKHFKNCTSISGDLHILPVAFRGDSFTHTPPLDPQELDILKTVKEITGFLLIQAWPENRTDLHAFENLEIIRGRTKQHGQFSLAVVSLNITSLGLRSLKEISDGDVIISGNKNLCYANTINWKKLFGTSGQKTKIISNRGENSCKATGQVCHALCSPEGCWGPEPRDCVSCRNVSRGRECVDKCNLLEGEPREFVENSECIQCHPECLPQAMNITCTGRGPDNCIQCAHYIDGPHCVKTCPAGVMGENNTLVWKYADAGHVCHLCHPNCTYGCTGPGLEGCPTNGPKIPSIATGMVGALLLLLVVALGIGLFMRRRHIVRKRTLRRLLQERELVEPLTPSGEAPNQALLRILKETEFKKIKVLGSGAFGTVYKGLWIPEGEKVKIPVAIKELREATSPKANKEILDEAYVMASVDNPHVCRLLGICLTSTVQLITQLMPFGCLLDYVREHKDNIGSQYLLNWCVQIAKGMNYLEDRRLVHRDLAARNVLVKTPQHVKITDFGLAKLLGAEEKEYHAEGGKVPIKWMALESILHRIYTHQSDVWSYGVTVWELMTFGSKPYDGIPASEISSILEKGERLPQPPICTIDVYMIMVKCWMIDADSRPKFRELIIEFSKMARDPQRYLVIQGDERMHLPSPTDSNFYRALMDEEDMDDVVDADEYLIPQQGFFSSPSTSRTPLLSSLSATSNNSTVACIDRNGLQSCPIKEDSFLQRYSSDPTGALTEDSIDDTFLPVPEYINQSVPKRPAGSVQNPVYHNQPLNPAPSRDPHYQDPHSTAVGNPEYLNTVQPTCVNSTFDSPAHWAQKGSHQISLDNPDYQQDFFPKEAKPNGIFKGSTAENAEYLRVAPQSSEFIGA
Neurogenic locus notch homolog protein 3 (Homo sapiens), sequence (Q9UM47 whole entry, looked up): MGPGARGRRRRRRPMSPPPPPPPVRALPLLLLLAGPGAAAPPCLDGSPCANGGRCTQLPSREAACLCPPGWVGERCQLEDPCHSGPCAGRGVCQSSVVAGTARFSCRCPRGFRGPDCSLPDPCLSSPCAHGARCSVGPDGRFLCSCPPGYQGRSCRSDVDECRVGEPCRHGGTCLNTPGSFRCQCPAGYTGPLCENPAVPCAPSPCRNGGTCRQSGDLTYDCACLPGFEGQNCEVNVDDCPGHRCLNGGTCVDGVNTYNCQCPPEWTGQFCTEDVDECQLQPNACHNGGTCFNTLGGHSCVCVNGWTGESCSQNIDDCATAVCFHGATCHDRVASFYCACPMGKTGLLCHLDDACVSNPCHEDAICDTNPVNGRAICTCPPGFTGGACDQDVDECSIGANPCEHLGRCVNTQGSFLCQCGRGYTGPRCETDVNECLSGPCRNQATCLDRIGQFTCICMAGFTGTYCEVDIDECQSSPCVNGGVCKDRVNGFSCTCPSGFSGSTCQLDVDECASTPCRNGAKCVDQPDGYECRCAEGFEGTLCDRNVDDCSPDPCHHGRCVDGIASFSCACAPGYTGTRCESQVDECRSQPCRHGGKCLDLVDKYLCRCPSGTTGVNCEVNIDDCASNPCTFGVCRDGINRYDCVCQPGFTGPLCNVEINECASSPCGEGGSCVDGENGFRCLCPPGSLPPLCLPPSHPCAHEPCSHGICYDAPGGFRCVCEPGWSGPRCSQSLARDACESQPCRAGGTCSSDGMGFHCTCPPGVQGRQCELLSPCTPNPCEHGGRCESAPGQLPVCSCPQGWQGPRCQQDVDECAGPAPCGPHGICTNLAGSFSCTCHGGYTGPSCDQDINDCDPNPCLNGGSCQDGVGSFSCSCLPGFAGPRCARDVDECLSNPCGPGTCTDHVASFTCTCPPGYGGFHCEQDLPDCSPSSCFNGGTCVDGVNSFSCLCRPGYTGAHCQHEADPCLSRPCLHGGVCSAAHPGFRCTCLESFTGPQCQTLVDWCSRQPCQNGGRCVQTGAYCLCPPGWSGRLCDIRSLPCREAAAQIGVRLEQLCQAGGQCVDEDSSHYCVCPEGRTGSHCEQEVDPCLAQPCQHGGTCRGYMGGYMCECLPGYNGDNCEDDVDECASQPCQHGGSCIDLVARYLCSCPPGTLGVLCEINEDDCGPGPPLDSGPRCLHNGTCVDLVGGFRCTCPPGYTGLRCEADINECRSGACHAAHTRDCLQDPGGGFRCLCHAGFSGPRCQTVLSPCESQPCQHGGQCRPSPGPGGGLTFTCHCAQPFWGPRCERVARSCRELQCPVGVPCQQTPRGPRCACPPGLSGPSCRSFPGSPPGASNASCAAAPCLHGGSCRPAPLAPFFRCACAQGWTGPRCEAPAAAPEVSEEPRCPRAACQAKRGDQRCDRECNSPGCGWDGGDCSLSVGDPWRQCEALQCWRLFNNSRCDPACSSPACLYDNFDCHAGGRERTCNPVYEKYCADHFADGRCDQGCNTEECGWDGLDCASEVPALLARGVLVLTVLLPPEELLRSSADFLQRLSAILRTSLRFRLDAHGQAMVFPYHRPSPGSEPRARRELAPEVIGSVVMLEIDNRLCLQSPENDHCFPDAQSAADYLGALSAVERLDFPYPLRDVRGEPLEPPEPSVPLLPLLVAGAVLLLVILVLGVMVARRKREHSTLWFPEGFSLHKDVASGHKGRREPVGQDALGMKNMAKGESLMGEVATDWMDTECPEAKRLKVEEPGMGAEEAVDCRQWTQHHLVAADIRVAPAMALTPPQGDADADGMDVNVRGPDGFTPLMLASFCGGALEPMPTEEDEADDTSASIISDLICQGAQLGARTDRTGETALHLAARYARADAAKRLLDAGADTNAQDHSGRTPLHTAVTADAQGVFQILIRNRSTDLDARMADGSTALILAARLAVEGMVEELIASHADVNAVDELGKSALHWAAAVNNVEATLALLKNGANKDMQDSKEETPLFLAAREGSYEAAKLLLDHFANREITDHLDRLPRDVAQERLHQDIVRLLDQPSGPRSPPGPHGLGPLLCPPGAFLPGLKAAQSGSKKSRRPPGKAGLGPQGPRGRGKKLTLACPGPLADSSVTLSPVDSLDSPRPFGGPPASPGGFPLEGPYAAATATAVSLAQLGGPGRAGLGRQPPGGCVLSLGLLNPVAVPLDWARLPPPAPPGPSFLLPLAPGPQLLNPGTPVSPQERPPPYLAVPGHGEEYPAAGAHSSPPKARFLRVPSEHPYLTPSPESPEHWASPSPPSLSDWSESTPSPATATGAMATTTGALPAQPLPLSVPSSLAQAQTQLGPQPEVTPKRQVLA
Fibroblast growth factor 10 (Homo sapiens), sequence (O15520 whole entry, looked up): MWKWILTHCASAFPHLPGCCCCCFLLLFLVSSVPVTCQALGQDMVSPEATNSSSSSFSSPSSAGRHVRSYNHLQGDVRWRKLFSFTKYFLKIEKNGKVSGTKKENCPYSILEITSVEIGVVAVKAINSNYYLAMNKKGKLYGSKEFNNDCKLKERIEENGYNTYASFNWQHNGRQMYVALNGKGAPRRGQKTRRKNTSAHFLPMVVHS
Dickkopf-related protein 1 (Homo sapiens), sequence (O94907 whole entry, looked up): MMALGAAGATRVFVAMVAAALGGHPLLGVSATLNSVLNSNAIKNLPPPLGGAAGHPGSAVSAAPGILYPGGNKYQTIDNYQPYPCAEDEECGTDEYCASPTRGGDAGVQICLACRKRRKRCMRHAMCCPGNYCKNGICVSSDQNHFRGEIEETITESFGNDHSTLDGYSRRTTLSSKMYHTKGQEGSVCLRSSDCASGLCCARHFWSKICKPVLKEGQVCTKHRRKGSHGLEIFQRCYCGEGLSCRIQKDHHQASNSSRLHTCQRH

Consider `CC(C)CNC(=O)[C@@]1(C)c2ccccc2C(=O)N(Cc2ccc(OC(F)(F)F)cc2)[C@H]1c1ccc(CO)cc1`, for which the composite z-score in [1] was -0.379; in [5], 0.932; in test [7], 0.117; in [8], -1.13; in test [9] it was -1.27; in [10], -0.112. The composite z-score was -0.857 in test [11]; 0.629 in [12]; 1.14 in test [13]; -0.494 in [15]; -0.694 in test [16]; -1.15 in test [17]. The values for the composite z-score in test [18], in test [19] and in test [20] were -0.877, -0.973 and 0.159, respectively. In addition, the z-score in test [2] was -0.545 (inactive); in test [3], -0.808 (inactive); in test [4] it was -0.53 (inactive); in test [6], 1.52 (inactive); in test [14], 0.581 (inactive).
As for `C=CCN1C(=O)[C@]2(O[C@H](CCn3cc(CCO)nn3)[C@@H]([Si](C)(C)c3ccc(OC)cc3)[C@@H]2C)c2cc(NC(=O)c3ccc(OC)cc3)ccc21`, the composite z-score in test [1] was 1.25; in [5], 0.807; in [7], 0.205; in [8], 1.03; in test [9], 0.527; in test [10], -0.109. Further, the composite z-score in [11] was 0.799; in test [12], 0.717; in test [13] it was 0.794; in test [15] it was 0.515; in [16] it was 1.23; in test [17] it was 0.384. For the same molecule, the composite z-score in test [18] worked out at 0.876; in [19] it was 0.863; in [20] it was 1.63. Moreover, the z-score is 1.46 (inactive) in [2]; -1.22 (inactive) in [3]; 1.81 (inactive) in test [4]; 1.94 (inactive) in [6]; 0.0559 (inactive) in [14].
Take `O=C(NCc1ccccc1)[C@@]1(Cc2ccccc2)COC(c2ccc(OCCCO)cc2)=N1`: the composite z-score in test [1] is 1.41; in test [5], 3.11; in test [7], 0.188; in test [8], -0.629; in test [9], -0.0046; in [10], -0.054. Besides, the composite z-score in [11] was 0.838; in test [12], 0.599; in test [13], 1.06; in test [15], 0.117; in test [16], 0.0562; in [17], -0.705. Also, the composite z-score in [18] was -0.641; in test [19], -0.715; in [20], 0.578. Also, the z-score in test [2] is 1.51 (inactive); in test [3], -1.24 (inactive); in test [4], 36.4 (active); in [6], 0.624 (inactive); in [14], -0.13 (inactive).
As to `CC(C)=C1C(=O)C(c2ccccc2)=C2CN3C(=O)N(CCc4ccccc4)C(=O)[C@]3(Cc3ccccc3)[C@H]21`, the composite z-score was -0.632 in test [1]; 1.15 in test [5]; 0.213 in [7]; -0.974 in test [8]; -0.546 in test [9]; -0.138 in test [10]. For the same molecule, the composite z-score in [11] is -0.34; in test [12], 0.809; in [13] it was 1.25; in test [15], -0.316; in test [16], -0.121; in [17], -0.972. For the same molecule, the results for the composite z-score in test [18], in test [19] and in test [20] were -0.356, -1.86 and 0.64, respectively. Besides, the z-score was 0.637 (inactive) in test [2]; 0.927 (inactive) in test [3]; 0.867 (inactive) in [4]; -0.901 (inactive) in test [6]; 0.514 (inactive) in [14].

Values taken from PubChem BioAssay.
